Structures are written as SMILES. Where a structure was tested more than once in an assay, its records may differ in their call. Activity calls are given as the source filed them. How the source made its calls: active means hit-call score of the fitted dose curve at least 0.9, where 1 is the maximum; inactive means score below 0.9.

Consider 7 compounds from PubChem BioAssay (EPA / NIEHS).

The nature of test [1]: ATG_M_61_CIS: Attagene CIS-FACTORIAL HepG2 Assay for M61 Transcription Factor (Internal Marker) (AID 2282937). The settings on record: HepG2 Attagene CIS-FACTORIAL M61 internal marker reporter; actives raise or lower the signal. Put shortly: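 Fluorescence from labelled cDNA fragments, separated by capillary electrophoresis, quantifies reporter induction. HepG2 cells bearing transiently transfected cis-promoter MRTUs were incubated with test chemical for 24 h; DMSO defined baseline for gain/loss fitting.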

Test [2] in a line: ATG_EGR_CIS: Attagene CIS-FACTORIAL HepG2 Assay for human Early Growth Response 1 (EGR1) (AID 2282938). Particulars: HepG2 Attagene CIS-FACTORIAL EGR reporter mRNA; actives raise or lower the signal. Summed up:
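Cell-based multiplex transcription assay: HepG2 carrying transfected cis-element reporter units, 24 h chemical treatment. Fluorescence from capillary electrophoresis of RT-PCR products gives mRNA levels; fitting is bidirectional relative to DMSO.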

Test [3] is described as follows: ATG_M_19_CIS: Attagene CIS-FACTORIAL HepG2 Assay for M19 Transcription Factor (Internal Marker) (AID 2282939). Particulars: HepG2 Attagene CIS-FACTORIAL M19 internal marker reporter; actives raise or lower the signal. Summed up: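 Signals come from fluorescence of labelled reporter-specific PCR fragments resolved by capillary electrophoresis, following 24 h treatment of HepG2 cells transfected with cis-promoter reporter units; activity was fitted in both directions relative to DMSO.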

Test [4] can be described thus: ATG_Ets_CIS: Attagene CIS-FACTORIAL HepG2 Assay for human Erythroblast Transformation Specific (ETS) (AID 2282941). The settings on record: HepG2 ETS cis-reporter transcription, actives raise or lower the signal. Summed up: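 HepG2 cells transiently transfected with cis-promoter reporter transcription units were dosed for 24 h; reporter mRNA was measured by RT-PCR, 6-FAM primer extension, HpaI digestion and capillary electrophoresis, with bidirectional fitting against DMSO baseline.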

The target in test [5] is Hepatocyte nuclear factor 3-beta (Homo sapiens) (UniProt Q9Y261). In words: ATG_FoxA2_CIS: Attagene CIS-FACTORIAL HepG2 Assay for human Forkhead box A2 (FOXA2) (AID 2282942). Particulars: HepG2 cis-reporter transcription factor activity, 24 h; actives raise or lower the signal. Put shortly:
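In transiently transfected human HepG2 cells, promoter-driven reporter mRNA levels after 24 h chemical exposure are determined via RT-PCR with capillary electrophoresis. DMSO serves as baseline for bidirectional fitting.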

The nature of test [6]: ATG_FoxO_CIS: Attagene CIS-FACTORIAL HepG2 Assay for human Forkhead box O (FoxO) (AID 2282943). Particulars: HepG2 Attagene cis-reporter, FoxO element, mRNA; actives raise or lower the signal. Put shortly:
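Read-out: fluorescence of 6-FAM-labelled reporter cDNA fragments resolved by capillary electrophoresis. Transiently transfected HepG2 cells were dosed for 24 h; activity fitted in both directions relative to DMSO controls.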

Test [7] in a line: ATG_GATA_CIS: Attagene CIS-FACTORIAL HepG2 Assay for human GATA Binding Protein (AID 2282944). Particulars: HepG2 GATA cis-element reporter, Attagene multiplex mRNA; actives raise or lower the signal. Put shortly: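 After transfecting HepG2 cells with multiple cis-regulated reporter units, chemicals are dosed for 24 h; isolated RNA undergoes RT-PCR and fluorescent labeling before capillary electrophoresis, with activity expressed against DMSO.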

A short description of test [8]: ATG_GLI_CIS: Attagene CIS-FACTORIAL HepG2 Assay for human Zinc Finger Protein GLI1 (AID 2282945). Particulars: HepG2, Attagene cis-factorial reporter mRNA, GLI element; actives raise or lower the signal. Summed up:
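Transiently transfected HepG2 cells report endogenous transcription factor activity via cis-element-driven reporter units. After 24 h compound exposure, reporter mRNA was measured by RT-PCR with capillary electrophoresis; bidirectional fitting against DMSO baseline.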

Test [9] has as its target Bile acid receptor (Homo sapiens) (UniProt Q96RI1). Nature of the test: ATG_IR1_CIS: Attagene CIS-FACTORIAL HepG2 Assay for human Nuclear Receptor Subfamily 1 Group H Member 4 (NR1H4), IR1 submotif (AID 2282946). Particulars: IR1 reporter transcription, actives raise or lower the signal. Summed up: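 HepG2 cells transiently transfected with multiple cis-promoter-driven reporter units to measure endogenous transcription factor activity; 24 h exposure. Reporter mRNA read by RT-PCR, FAM labelling, HpaI digestion and capillary electrophoresis. Bidirectional fit versus DMSO.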

Test [10] is described as follows: ATG_GRE_CIS: Attagene CIS-FACTORIAL HepG2 Assay for human Glucocorticoid Response Elements (GRE) (AID 2282947). Particulars: HepG2 GRE cis-reporter, Attagene multiplex mRNA; actives raise or lower the signal. Summed up:
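Transiently transfected HepG2 cells carrying GRE cis-reporter units (endogenous TF activity) dosed 24 h; reporter mRNA quantified by RT-PCR, 6-FAM labelling, HpaI digestion and capillary electrophoresis. Bidirectional fit versus DMSO baseline.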

The nature of test [11]: ATG_ISRE_CIS: Attagene CIS-FACTORIAL HepG2 Assay for human Interferon Regulatory Factor 1 (IRF1) binding to an Interferon-Stimulated Response Element (ISRE) (AID 2282948). Particulars: HepG2 ISRE cis-reporter (Attagene), mRNA transcription readout; actives raise or lower the signal. Summed up: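 HepG2 cells transiently transfected with multiplexed cis-promoter reporter units; after 24 h compound exposure, reporter mRNA quantified by RT-PCR, FAM labelling, HpaI digestion and capillary electrophoresis. Bidirectional fit versus DMSO baseline.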

Test [12] in a line: ATG_M_32_CIS: Attagene CIS-FACTORIAL HepG2 Assay for M32 Transcription Factor (Internal Marker) (AID 2282949).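 Further: background control marker of the multiplexed CIS panel rather than a real target.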 The settings on record: HepG2 Attagene cis-factorial M32 reporter, mRNA; actives raise or lower the signal. Put shortly:
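HepG2 cells transiently transfected with multiplexed cis-regulated reporter units, dosed 24 h. Reporter mRNA quantified by RT-PCR, 6-FAM labelling, HpaI digestion and capillary electrophoresis; bidirectional fit vs DMSO.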

Test [13] in a line: ATG_M_06_CIS: Attagene CIS-FACTORIAL HepG2 Assay for M06 Transcription Factor (Internal Marker) (AID 2282950). Particulars: HepG2 Attagene CIS-FACTORIAL M06 internal marker reporter; actives raise or lower the signal. Summed up: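 HepG2 liver cells, 24 h exposure. Reporter transcripts from transfected cis-element constructs quantified by RT-PCR/capillary electrophoresis fluorescence. Bidirectional curve fit against DMSO.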

In test [14] the target is Hypoxia-inducible factor 1-alpha (Homo sapiens) (UniProt Q16665). In words: ATG_HIF1a_CIS: Attagene CIS-FACTORIAL HepG2 Assay for human Hypoxia Inducible Factor 1 (HIF1A) (AID 2282951). Particulars: HepG2 Attagene cis-factorial HIF1a reporter transcription; actives raise or lower the signal. Summed up: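 In this multiplexed cell assay, HepG2 cells bearing transfected cis reporters are dosed for 24 h and reporter mRNA is read by RT-PCR plus capillary electrophoresis; signal increases and decreases are both scored against DMSO.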

For test [15], the target named is Hepatocyte nuclear factor 6 (Homo sapiens) (UniProt Q9UBC0). In words: ATG_HNF6_CIS: Attagene CIS-FACTORIAL HepG2 Assay for human Hepatocyte Nuclear Factor 6 (HNF6) (AID 2282952). The settings on record: HepG2 Attagene cis-factorial HNF6 reporter transcription; actives raise or lower the signal. Put shortly:
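Multiplexed mRNA reporter assay in transfected HepG2; 24 h dosing; RT-PCR plus capillary electrophoresis fluorescence; DMSO-referenced bidirectional curve fitting.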

For test [16], the target named is Heat shock factor protein 1 (Homo sapiens) (UniProt Q00613). Nature of the test: ATG_HSE_CIS: Attagene CIS-FACTORIAL HepG2 Assay for human Heat Shock Transcription Factor 1 (HSE) (AID 2282953). The settings on record: HepG2 HSE cis-reporter, Attagene RNA transcription; actives raise or lower the signal. Put shortly:
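Endogenous transcription factor activity captured via cis-promoter reporter units transfected into HepG2; treatment lasted 24 h. Fluorescence intensity of reporter fragments analysed with bidirectional curve fitting, DMSO baseline.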

Test [17] in a line: ATG_MRE_CIS: Attagene CIS-FACTORIAL HepG2 Assay for human Metal Responsive Element (MRE) (AID 2282954). The settings on record: HepG2 MRE cis-reporter transcription, Attagene multiplex; actives raise or lower the signal. Put shortly: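 HepG2 cells transiently transfected with cis-element-driven reporter units; mRNA measured 24 h after dosing. Reporter transcripts quantified by RT-PCR, FAM labelling, HpaI digestion and capillary electrophoresis; bidirectional fit versus DMSO.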

A short description of test [18]: ATG_PBREM_CIS: Attagene CIS-FACTORIAL HepG2 Assay for human Phenobarbital-responsive Enhancer Module (PBREM) (AID 2282955). The settings on record: HepG2 PBREM cis-reporter, Attagene multiplexed transcription; actives raise or lower the signal. Put shortly: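 After a 24 h incubation with test chemical, transfected HepG2 cells yield total RNA; reporter-specific RT-PCR products are fluorescently labelled, HpaI-digested and resolved by capillary electrophoresis against ROX size standards.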

The target of test [19] is Paired box protein Pax-6 (Homo sapiens) (UniProt P26367). In words: ATG_Pax6_CIS: Attagene CIS-FACTORIAL HepG2 Assay for human Paired Box 6 (PAX6) (AID 2282956). Particulars: HepG2 CIS-FACTORIAL PAX6 reporter transcription, RNA readout; actives raise or lower the signal. Put shortly: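 HepG2 cells transiently transfected with multiplexed cis-promoter reporter units (endogenous TF activity) were dosed for 24 h. Reporter mRNA was quantified by RT-PCR, 6-FAM labeling, HpaI digestion and capillary electrophoresis; bidirectional fitting versus DMSO baseline.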

Test [20] is described as follows: ATG_ERE_CIS: Attagene CIS-FACTORIAL HepG2 Assay for Estrogen Response Element (ERE) (AID 2282940). Particulars: HepG2 ERE cis-reporter, Attagene RNA transcript; actives raise or lower the signal. Summed up:
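Fluorescence of capillary-separated, FAM-labelled reporter cDNA fragments indicates reporter mRNA levels in HepG2 cells exposed to chemicals for 24 h. Transient transfection with cis-regulated units; data fitted in both directions against DMSO.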

Chain of Paired box protein Pax-6 (Homo sapiens) (P26367 whole entry, looked up): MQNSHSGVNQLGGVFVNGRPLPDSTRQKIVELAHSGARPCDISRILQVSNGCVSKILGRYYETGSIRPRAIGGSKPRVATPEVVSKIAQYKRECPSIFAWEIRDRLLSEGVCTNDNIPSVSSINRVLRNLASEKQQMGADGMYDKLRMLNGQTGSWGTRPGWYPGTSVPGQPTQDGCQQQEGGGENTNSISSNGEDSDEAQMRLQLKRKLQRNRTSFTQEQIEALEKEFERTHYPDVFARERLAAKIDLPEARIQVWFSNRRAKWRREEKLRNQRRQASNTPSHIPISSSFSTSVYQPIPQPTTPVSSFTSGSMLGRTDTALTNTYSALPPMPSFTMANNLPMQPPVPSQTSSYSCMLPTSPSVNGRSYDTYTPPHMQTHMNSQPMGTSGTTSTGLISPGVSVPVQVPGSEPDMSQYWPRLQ
Chain of Bile acid receptor (Homo sapiens) (Q96RI1 whole entry, looked up): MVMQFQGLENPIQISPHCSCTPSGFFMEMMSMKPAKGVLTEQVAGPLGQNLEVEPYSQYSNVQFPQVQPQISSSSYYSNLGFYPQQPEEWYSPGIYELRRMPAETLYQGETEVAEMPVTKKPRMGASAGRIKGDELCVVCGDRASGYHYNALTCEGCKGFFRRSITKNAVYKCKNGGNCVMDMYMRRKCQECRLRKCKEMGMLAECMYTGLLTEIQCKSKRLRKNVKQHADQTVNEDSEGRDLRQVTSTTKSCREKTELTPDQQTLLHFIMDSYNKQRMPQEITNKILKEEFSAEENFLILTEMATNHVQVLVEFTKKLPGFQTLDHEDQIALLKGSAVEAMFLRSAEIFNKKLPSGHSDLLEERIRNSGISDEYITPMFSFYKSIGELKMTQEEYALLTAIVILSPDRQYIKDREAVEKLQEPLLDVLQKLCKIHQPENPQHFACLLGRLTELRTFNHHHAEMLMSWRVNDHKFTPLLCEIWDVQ
Chain of Hepatocyte nuclear factor 3-beta (Homo sapiens) (Q9Y261 whole entry, looked up): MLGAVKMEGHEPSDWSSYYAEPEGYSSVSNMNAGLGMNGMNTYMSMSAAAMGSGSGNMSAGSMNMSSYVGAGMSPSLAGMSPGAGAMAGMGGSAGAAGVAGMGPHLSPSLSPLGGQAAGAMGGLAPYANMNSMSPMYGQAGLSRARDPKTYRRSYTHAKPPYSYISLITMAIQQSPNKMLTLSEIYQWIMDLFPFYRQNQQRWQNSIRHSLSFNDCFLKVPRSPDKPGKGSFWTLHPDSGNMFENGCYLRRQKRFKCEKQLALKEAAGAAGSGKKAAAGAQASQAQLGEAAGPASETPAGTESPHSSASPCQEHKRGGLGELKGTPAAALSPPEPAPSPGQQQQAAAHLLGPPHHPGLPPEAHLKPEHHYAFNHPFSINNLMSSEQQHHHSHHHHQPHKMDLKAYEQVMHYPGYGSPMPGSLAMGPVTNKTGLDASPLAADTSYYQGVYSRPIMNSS
Chain of Hepatocyte nuclear factor 6 (Homo sapiens) (Q9UBC0 whole entry, looked up): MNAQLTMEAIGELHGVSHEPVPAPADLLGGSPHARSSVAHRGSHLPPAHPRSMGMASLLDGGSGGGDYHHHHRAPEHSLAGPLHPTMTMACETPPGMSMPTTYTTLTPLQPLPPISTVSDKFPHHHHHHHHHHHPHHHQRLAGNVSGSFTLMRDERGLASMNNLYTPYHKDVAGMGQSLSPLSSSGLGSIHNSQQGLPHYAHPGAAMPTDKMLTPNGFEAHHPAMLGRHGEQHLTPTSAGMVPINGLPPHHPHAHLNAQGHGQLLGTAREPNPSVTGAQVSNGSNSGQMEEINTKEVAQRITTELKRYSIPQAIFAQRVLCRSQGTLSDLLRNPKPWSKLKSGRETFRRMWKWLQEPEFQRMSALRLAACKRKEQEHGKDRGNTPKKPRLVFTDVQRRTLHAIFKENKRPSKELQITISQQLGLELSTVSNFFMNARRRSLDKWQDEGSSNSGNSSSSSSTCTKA
Chain of Heat shock factor protein 1 (Homo sapiens) (Q00613 whole entry, looked up, the tested form may be a part): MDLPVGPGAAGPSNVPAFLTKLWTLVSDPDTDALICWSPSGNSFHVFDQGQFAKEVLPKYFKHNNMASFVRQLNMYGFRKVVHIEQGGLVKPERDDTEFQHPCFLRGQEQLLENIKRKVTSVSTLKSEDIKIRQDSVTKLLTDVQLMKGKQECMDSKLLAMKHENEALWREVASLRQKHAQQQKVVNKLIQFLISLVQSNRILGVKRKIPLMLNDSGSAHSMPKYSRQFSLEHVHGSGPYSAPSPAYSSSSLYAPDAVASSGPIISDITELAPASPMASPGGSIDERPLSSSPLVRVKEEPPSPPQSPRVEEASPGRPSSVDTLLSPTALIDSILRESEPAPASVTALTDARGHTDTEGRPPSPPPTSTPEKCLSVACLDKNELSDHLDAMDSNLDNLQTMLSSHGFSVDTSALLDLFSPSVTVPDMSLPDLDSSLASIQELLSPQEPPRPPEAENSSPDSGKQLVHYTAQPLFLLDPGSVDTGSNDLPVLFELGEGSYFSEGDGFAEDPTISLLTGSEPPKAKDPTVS
Chain of Hypoxia-inducible factor 1-alpha (Homo sapiens) (Q16665 whole entry, looked up): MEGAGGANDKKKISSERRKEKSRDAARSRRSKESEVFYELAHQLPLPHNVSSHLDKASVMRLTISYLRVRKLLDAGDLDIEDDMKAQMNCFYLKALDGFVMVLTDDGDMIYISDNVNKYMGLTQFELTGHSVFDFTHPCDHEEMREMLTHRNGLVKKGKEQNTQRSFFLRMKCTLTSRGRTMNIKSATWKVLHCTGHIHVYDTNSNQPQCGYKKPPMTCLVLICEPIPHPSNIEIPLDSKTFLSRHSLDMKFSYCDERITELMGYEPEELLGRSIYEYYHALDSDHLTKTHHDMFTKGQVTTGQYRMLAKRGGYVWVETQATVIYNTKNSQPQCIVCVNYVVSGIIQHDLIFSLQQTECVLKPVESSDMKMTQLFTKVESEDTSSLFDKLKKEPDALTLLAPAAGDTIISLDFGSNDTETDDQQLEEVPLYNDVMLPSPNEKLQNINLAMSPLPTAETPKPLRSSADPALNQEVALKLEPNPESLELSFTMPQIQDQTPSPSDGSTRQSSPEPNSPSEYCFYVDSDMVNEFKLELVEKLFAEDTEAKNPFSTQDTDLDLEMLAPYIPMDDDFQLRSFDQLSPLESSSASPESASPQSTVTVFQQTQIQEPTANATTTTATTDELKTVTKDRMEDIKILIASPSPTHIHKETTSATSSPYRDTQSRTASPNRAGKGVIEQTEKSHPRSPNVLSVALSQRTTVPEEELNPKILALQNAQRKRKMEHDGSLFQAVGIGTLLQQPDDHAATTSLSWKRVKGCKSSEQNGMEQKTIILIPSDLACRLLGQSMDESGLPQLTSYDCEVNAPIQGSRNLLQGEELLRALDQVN

One may read the AC50 as the concentration at which the activity in the assay is half-maximal. As to `CC1(C)[C@H](C(=O)O[C@H](C#N)c2cccc(Oc3ccccc3)c2)[C@@H]1/C=C(\Cl)C(F)(F)F`, the compound was classed as inactive in test [1], in [2], in test [3], in test [4], in [5] and in test [6]. Further, the outcome in test [7], in [8], in [9], in test [10], in [11] and in test [12] was inactive. The compound was classed as inactive in test [13], in [14], in test [15], in test [16], in [17] and in test [18]. In addition, the compound was classed as inactive in [19]. Moreover, the AC50 in test [18] is 1.16 µM (active).
Take `Cl[C@H]1OCCO[C@@H]1Cl`: the call in [1], in [2], in [3], in test [4], in [5] and in test [6] was inactive. Also, the call in test [7], in test [8], in test [9], in test [10], in test [11] and in test [12] was inactive. The call in test [13], in test [15], in test [16], in test [17], in test [18] and in test [19] was inactive. Besides, the AC50 in test [14] is 49.6 µM (active).
With `CCOP(=S)(OCC)SCS(=O)(=O)C(C)(C)C`, the call in test [1], in [2], in test [3], in test [20], in test [6] and in [7] was inactive. Further, the compound was called inactive in test [8], in [10], in test [11], in [13], in test [14] and in [15]. For the same compound, the compound was called inactive in [17], in test [18] and in test [19]. Moreover, the AC50 in [9] is 34.8 µM (active).
Turning to `CC(C)(c1ccccc1)c1cc(-n2nc3ccccc3n2)c(O)c(C(C)(C)c2ccccc2)c1`, the call in test [1], in test [2], in [3], in test [20], in test [5] and in [6] was inactive. The call in test [7], in test [8], in [10], in [11], in test [12] and in test [13] was inactive. The call in test [14], in test [15], in test [17], in [18] and in test [19] was inactive.
For the compound `Cc1cccc(C)c1NC(=O)CN1CCCC1=O`, the compound was classed as inactive in test [1], in test [2], in test [3], in test [20], in [5] and in test [8]. For the same compound, the result in test [9], in test [10], in test [11], in [12], in [13] and in [14] was inactive. Moreover, the outcome in test [15], in test [17] and in [19] was inactive.
For the compound `O=C(NC(=O)c1c(F)cccc1F)Nc1ccc(Cl)cc1`, the call in test [1], in test [2], in test [3], in test [20], in test [6] and in test [7] was inactive. Further, the compound was classed as inactive in test [8], in [9], in [12], in test [13], in [14] and in test [15]. Besides, the outcome in test [16], in test [17], in [18] and in test [19] was inactive.
On to `Brc1ccc(Br)cc1`, for which the compound was called inactive in test [1], in test [2], in [3], in test [4], in test [5] and in [6]. Further, the call in [7], in test [8], in test [9], in test [10], in test [11] and in test [12] was inactive. The compound was called inactive in test [13], in test [14], in test [15], in test [16], in [17] and in [18]. Further, the compound was called inactive in test [19].
